# About 79,000 compounds went through this panel and 15% of them were active in at least one assay; those are over-represented in the sample as a whole. A number with no mark means an inactive call. Cut-off read from the data, not from the text of the source: active = growth inhibition above about 70%; inactive = the rest.
# Assay: NCI Yeast Anticancer Drug Screen. Data for the cln2 rad14 strain (AID 165);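 note: 0% = growth equal to vehicle treated cultures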
# Conditions: S. cerevisiae cln2 rad14 strain, at 50.0 µM, hits give high values
# Description: Growth inhibition of yeast strains with defined genetic alterations is measured as a screen for potential anti-cancer activity. Selected strains with alterations in DNA damage repair or cell cycle control were exposed to compounds and growth inhibition was measured relative to vehicle treated controls. The strain used in this assay is cln2 rad14
row,SMILES,growth inhibition [%]
1,CCOC(=O)/C(=N\O)C(C)(C)c1ccnc2ccccc12,4.05
2,COc1c(NC(=O)c2ccc(C(=O)Nc3cccc([N+](=O)[O-])c3OC)cc2)cccc1[N+](=O)[O-],-20.6
3,Nc1ccc(N=Nc2ccncc2)c2ccccc12,-15.1
4,COC1=CC(=O)N/C1=C(\OC)c1ccccc1,-5.6
5,CCN(C(=N)C#N)c1ccccc1,24.4
6,N#CC(C#N)=C1C=CC=CC=C1,-11.4
7,Cc1cccc(C(=O)OC(=O)c2cccc(C)c2)c1,-6
8,Oc1cccc(CCc2ccccn2)c1,-24.3
9,CC(=O)N(CCCc1ccccc1)C(C)(C)C,-22.1
10,CCOc1ccc(Nc2ccc3c(O)cc(S(=O)(=O)O)cc3c2)cc1,-20.4
11,CCCCCCn1c(=O)cc2n(c1=O)CCC2,11.1
12,CCOC(=O)N1C=Cc2ccccc2C1C(=N)N (stereo not given),-7.7
13,COC(=O)/C=C/c1ccc2c(c1)CCC2,14.6
14,CCc1ccccc1Cc1ccccc1,4.65
15,Cc1ccc(NC(=O)c2cc(S(=O)(=O)n3cc[nH]c3=O)c(S)cc2Cl)cc1,8.65
16,OC12CCCCCC1(N1CCOCC1)c1ccccc12 (stereo not given),-21.1
17,Clc1ccc2cc(Cl)c3ccccc3c2c1,-20.9
18,O=C(O)c1ccncc1,46.9
19,COC(=O)Nc1ccc(C)cc1[N+](=O)[O-],-50.4
20,CSc1nc2ccc(N=Cc3ccccc3O)cc2s1,-12.6

row,SMILES,growth inhibition [%]
1,CCOc1ccccc1NC(=O)CC(C)=O,1.9
2,CSC1(C)CC2C(CC1N1CCOCC1)C2(C)C (stereo not given),-14.2
3,COc1cc(C(=O)NC2CCc3cc(OC)c(OC)c(OC)c3-c3ccc(OC)c(=O)cc32)cc(OC)c1OC (stereo not given),12.2
4,O=[N+]([O-])c1ccc(Nc2ccc(Cl)cc2)c2nonc12,18.4
5,COC(=O)/C=C1\SC(OC)(N(C)c2ccccc2)N(C)C1=O (stereo not given),-10.4
6,CC(C)C(NC(=O)C(Cc1ccccc1)NC(=O)[C@H]1CCC[C@H]1NC(=O)C(Cc1ccc(OC(C)(C)C)cc1)NC(=O)OC(C)(C)C)C(N)=O (stereo not given in full),18.7
7,C=CCCCCCCCCCCCCCC,10
8,CCOC(=O)N1Cc2cc3ccccc3nc2C1CC(=O)O (stereo not given),-28.1
9,Cc1ccc(S(=O)(=O)OC(c2ccc(Cl)cc2)C(F)(F)F)cc1 (stereo not given),21.9
10,CCOC(=O)C1(C)OC1c1ccc([N+](=O)[O-])cc1 (stereo not given),-15.6
11,CCCCCCC(NC(C)=O)C(=O)O (stereo not given),6.35
12,Nc1nnc2nc(CC(=O)c3ccccc3[N+](=O)[O-])c(CC(=O)c3ccccc3[N+](=O)[O-])nn12,-13.3
13,O=C(NNC1=NCCN1Cc1ccccc1)c1cccc(Cl)c1,14.6
14,CC(=O)CC1CCCCCC1,-11.3
15,CNCCS(=O)(=O)O,-6.3
16,O=C(CCc1ccccc1)NC(=S)Nc1cc(C(F)(F)F)ccc1Cl,-41.8
17,O=c1[nH]c(Nc2ccccc2)nc2c1ncn2CC(O)CSCCO (stereo not given),8.45
18,COc1ccccc1NC(=O)/C(=C\n1c(=S)[nH]c2ccc([N+](=O)[O-])cc21)C(C)=O,-6.25
19,CCCCN=C=NCCC[N+](C)(C)C,10
20,Cc1ccccc1NC=O,5.9

# Reference: PubChem BioAssay (NCI)
